In all, about 330,000 compounds went through this assay and about 4,100 (1.2%) were called active. Cut-off read from the data, not from the text of the source: active = inhibition above about 50%; inactive = the rest. The full list was thinned out, with actives kept by preference.

This assay deals with Sentrin-specific protease 8 (Homo sapiens) (UniProt Q96LD8). The assay is described as follows: SENP8 protease inhibitors, primary screen, biochemical, luminescence (AID 2540). The note with it: purified SENP8, Z-RLRGG-aminoluciferin cleavage, at 10 µM, hits give high values.
Sentrin-specific protease 8 (Homo sapiens), sequence (Q96LD8 whole entry, looked up): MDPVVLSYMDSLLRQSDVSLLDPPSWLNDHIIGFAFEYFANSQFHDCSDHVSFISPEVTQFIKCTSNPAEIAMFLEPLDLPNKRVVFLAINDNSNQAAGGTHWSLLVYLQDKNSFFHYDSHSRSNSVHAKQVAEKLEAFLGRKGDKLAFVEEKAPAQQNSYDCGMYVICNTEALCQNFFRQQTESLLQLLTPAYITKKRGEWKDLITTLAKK
Regarding `CC(C)[C@H](NC(=O)N1CCn2c1nc1ccccc12)C(=O)NC1CC1`, the inhibition – broadly, the relative decrease from the control value, in per cent – was -8.07% (inactive). Consider `O=C(CNS(=O)(=O)c1ccc(Br)s1)NCc1ccc2c(c1)OCO2`, for which the inhibition is -11.1% (inactive). With `N#Cc1ccc(S(=O)(=O)NCC(=O)OCC(=O)NCCc2ccccc2)cc1` the figure was 2.9% (inactive).

In the case of `O=C1N/C(=C/c2cccs2)C(=O)N1Cc1ccc(F)cc1`, the inhibition is -10% (inactive). `O=C(O)c1ccc(OCC2CCCO2)cc1` (stereo not drawn): the inhibition is -8.8% (inactive). On to `Cn1cccc1C(=O)OCC(=O)c1ccc(Br)s1`, for which the inhibition was 75.8% (active). With `COC(=O)c1ccc(/C=N/N2C(C)CCCC2C)cc1` (stereo not drawn) the figure was -6.16% (inactive); with `COc1cccc(C(=O)Nc2nnc(S(=O)(=O)N(C)c3ccccc3)s2)c1`, -5.38% (inactive).

Take `O=C1CCC(C(=O)N2CCN(c3ccccc3Cl)CC2)CN1CC1CCCCC1` (stereo not drawn): the inhibition is -2.96% (inactive). As to `Cc1ccc(C(=O)N/C(=C/c2cccnc2)C(=O)O)cc1`, the inhibition is -10.8% (inactive).

On to `CCOc1ccc(-c2nnc(-c3ccco3)o2)cc1`, for which the inhibition was 73.3% (active). With `CC(C)Oc1ccc(C(=O)NCC(=O)Nc2ccc3c(c2)CCC3)cc1`, the inhibition is 6.91% (inactive). Then `O=C(OC1CCOC1=O)c1cccc(S(=O)(=O)Nc2ccc(F)cc2)c1` (stereo not drawn), with 2.88% (inactive). Take `O=C(O)c1cc(S(=O)(=O)N(Cc2ccccc2)c2ccccc2)ccc1Cl`: the inhibition is 3.75% (inactive).

With `CC(C)N(C(=O)Cn1cc(S(=O)(=O)CC(=O)N2CCOCC2)c2ccccc21)C(C)C`, the inhibition was -2.24% (inactive). With `Cc1ccc(C(c2nnnn2CS(=O)(=O)c2ccc(C)cc2)N2CCC(C)CC2)cc1` (stereo not drawn) the figure was 4.98% (inactive); with `O=C(COC(=O)c1ccc(F)cc1)Nc1ccc2c(c1)OCO2`, -15.4% (inactive). Consider `CCN(CC)C(=O)CSc1ncnc2c1cnn2-c1ccccc1`, for which the inhibition was 2.66% (inactive). As to `O=[N+]([O-])c1cc(S(=O)(=O)NCCc2ccccn2)ccc1Cl`, the inhibition is -1.07% (inactive). As for `CCOC(=O)c1cnc(COc2ccccc2Cl)[nH]c1=O`, the inhibition is -10.8% (inactive). Consider `O=C(Nc1ccc2ccccc2c1)/C(=C\c1ccc2c(c1)OCO2)NC(=O)c1ccco1`, for which the inhibition was 10.3% (inactive).

Take `CCOc1ccc(C(=O)Nc2cccc(SC)c2)cc1`: the inhibition is 82.4% (active).

Regarding `CC(=O)NCCC(=O)Nc1nc(-c2ccc3c(c2)OCCO3)cs1`, the inhibition is -10.2% (inactive). With `c1ccc2sc(NN=C3CCCC3)nc2c1` the figure was 72% (active); with `COc1cc(OC)cc(-c2c(C#Cc3ccsc3)c3cc(-c4ccc(OC)cc4F)ccc3n2C)c1`, -6.93% (inactive); with `CCN(C(=O)COc1cccnc1[N+](=O)[O-])C1CCS(=O)(=O)C1` (stereo not drawn), 1.37% (inactive). `Cc1ccc(C)c(-n2c(SCC(=O)O)nc3sc4c(c3c2=O)CCCC4)c1`: the inhibition is -9.61% (inactive). With `O=C(CCCCCn1c(=S)[nH]c2ccsc2c1=O)NC1CCCCC1`, the inhibition was 0.315% (inactive). `Cn1cccc1C(=O)OCC(=O)NCCc1ccccc1`: the inhibition was -2.12% (inactive).

For the compound `COc1ccccc1OC(C)C(=O)Nc1ccc(S(=O)(=O)Nc2nccs2)cc1` (stereo not drawn), the inhibition is -3.08% (inactive).

`O=C(NC(=S)N1CCCCC1c1cccnc1)c1ccccc1` (stereo not drawn): the inhibition is -8.93% (inactive). With `Cc1c(Br)c([N+](=O)[O-])nn1CC(=O)N1CCN(Cc2ccccc2)CC1`, the inhibition is -7.38% (inactive). With `Fc1ccc2nc(N3CCCCC3)sc2c1` the figure was 72.2% (active). Then `CCOc1c2ccc(C(=O)NC3CCCc4ccccc43)cc2nn1CC` (stereo not drawn), with -8.27% (inactive); and `COC(=O)C1=C(N)Oc2cc(C)[nH]c(=O)c2C1c1ccc(Cl)cc1` (stereo not drawn), with 3.38% (inactive).

With `COc1ccc(C(=O)Nc2ccccc2C(=O)N2CCN(c3ccccc3)CC2)cc1`, the inhibition was 0.756% (inactive).

Regarding `CC(C)(C)c1cc(NC(=O)NN2CCOCC2)nn1-c1c(Cl)cc(Cl)cc1Cl`, the inhibition was 1.46% (inactive). For `O=C(/C=C/NNC(=O)c1cccc(Br)c1)c1ccccc1`, the inhibition is -1.09% (inactive). Then `CCCCN(C(=O)CCNC(=O)NC12CC3CC(CC(C3)C1)C2)c1c(N)n(CCCC)c(=O)[nH]c1=O`, with -4.31% (inactive); and `O=c1c2c(nc3cc(-c4cccc(Cl)c4)[nH]n13)CCCC2`, with 61.8% (active); and `CCOc1ccc(S(=O)(=O)N2CCC(C(=O)NCC(=O)Nc3cccc(Cl)c3C)CC2)cc1`, with 3.22% (inactive). Then `Cc1cccc(NC(=O)c2ccc3ccccc3n2)n1`, with 61.5% (active). `COc1ccc(NC(=O)C2COc3ccccc3O2)cc1` (stereo not drawn): the inhibition is -15.1% (inactive).

Regarding `Cc1cccc(NS(=O)(=O)c2ccc(C)c(C(=O)NCC(c3ccccc3)N(C)C)c2)c1` (stereo not drawn), the inhibition is 8.98% (inactive). With `Cc1ccc2nc(/C(C#N)=C\c3ccc(OC(=O)c4cccs4)cc3)[nH]c2c1` the figure was 3.01% (inactive). With `CC(=O)N1CCN(C(=O)C2(NC(=O)Nc3ccc(C)cc3)CCCCC2)CC1`, the inhibition is 5.59% (inactive). Then `O=c1c2cc(-c3ccccc3)sc2nc2n1N=C(c1cccs1)CS2`, with 57.5% (active); and `Cc1cc(Nc2ccc(Br)cc2)nc2ccccc12`, with -6.96% (inactive); and `COc1ccc2c(c1OC)C(=O)OC2Nc1nc(-c2ccccc2)cs1` (stereo not drawn), with 1.85% (inactive). Regarding `N#Cc1c(N)sc2c1CCN(C(=O)OCc1ccccc1)C2`, the inhibition is 2.15% (inactive). As for `O=C(NCCc1ccco1)C(=O)NCCC1CCCCN1S(=O)(=O)c1ccccc1` (stereo not drawn), the inhibition was 2.72% (inactive). With `Clc1ccc(-n2nnnc2-c2cnc(-c3ccccn3)nc2-c2cccs2)cc1`, the inhibition was -4.12% (inactive).

Consider `Cc1cc(N2CCOCC2)nc(-c2ccc(Br)cc2)n1`, for which the inhibition was -13.3% (inactive).

With `Cc1ccc(-c2cc(N)on2)cc1`, the inhibition was -6.42% (inactive). Take `CCCc1ccc(OCCNC(=O)c2ccccc2Br)cc1`: the inhibition was 7.2% (inactive).

For the compound `N#Cc1ccc(OCC(=O)NC(=O)NC2CCS(=O)(=O)C2)cc1` (stereo not drawn), the inhibition was 0.761% (inactive). Then `CCCc1ccc(OCCNC(=O)c2ccco2)cc1`, with 2.92% (inactive). Then `CC1(C)CC(=O)C(C=NCCN2CCN(C(=S)Nc3cccc(Cl)c3)CC2)=C(O)C1`, with 0.407% (inactive); and `Clc1ccc(C=NC23CN4CN(CN(C4)C2)C3)cc1`, with 8.45% (inactive). With `O=C1/C(=C/c2cccs2)CCc2ccccc21` the figure was 96.5% (active).

As for `CCN(CC)CCOc1ccc2c(c1)C(=NNC(=O)c1ccccn1)c1cc(OCCN(CC)CC)ccc1-2`, the inhibition was -1.52% (inactive). In the case of `Oc1ccc(N=Nc2nccs2)c(O)c1`, the inhibition was 72.7% (active).

On to `O=C(CNCc1ccco1)Nc1cc(S(=O)(=O)N2CCOCC2)ccc1N1CCCC1`, for which the inhibition was -6.3% (inactive).

Regarding `CN1C(C(=O)NCc2ccco2)CC2Cn3c(nc4ccccc43)C21` (stereo not drawn), the inhibition was -18.3% (inactive). Then `N=c1oc2ccccc2cc1C(=O)N/N=C/c1ccccc1`, with 86.5% (active); and `O=C(c1ccc(S(=O)(=O)c2ccccc2)cc1)N1CCCCCC1`, with -5.04% (inactive). For `Cc1onc(C(=O)Nc2ccc3c(c2)OCO3)c1[N+](=O)[O-]`, the inhibition is -9.15% (inactive).

In the case of `COc1ccc(NC(=O)CN(C)C(=O)Cc2coc3cc(C)c(C)cc23)cc1`, the inhibition was -3.13% (inactive). Then `Fc1cccc(Cl)c1COc1ccc(-c2nnco2)cc1`, with -0.803% (inactive).

With `CN1CCN(Cc2nc3cc(NC(=O)COc4ccc([N+](=O)[O-])cc4)ccc3n2C)CC1`, the inhibition was 0.315% (inactive). Then `CC1=C2C(=O)OC(c3ccoc3)C2(C)CCC1` (stereo not drawn), with -1.03% (inactive). Then `COc1cc(N=Cc2c(O)c3ccccc3oc2=O)c(OC)cc1Cl`, with 20% (inactive). For the compound `N#Cc1c(N2CCCCC2)nc(N)c2c(N)nc(SCC(=O)O)cc12`, the inhibition was 70.8% (active).

On to `Cc1ccc(N(Cc2ccccc2O)C(=O)c2ccccc2F)cc1`, for which the inhibition is 9.54% (inactive). For the compound `CCOC(=O)CSc1nnc(-c2ccc([N+](=O)[O-])cc2)o1`, the inhibition was 1.65% (inactive). Take `COc1ccc(C2=Nc3cc(C)ccc3OC2)cc1`: the inhibition is 67.5% (active). With `Cc1ccc2nc(N3CCN(C(=O)c4ccco4)CC3)sc2c1` the figure was -13.8% (inactive). Regarding `COc1ccc(C)cc1NC(=O)CSc1nnc2ccc(-c3ccccn3)nn12`, the inhibition was 4.77% (inactive). For the compound `Cc1cc(N=Nc2ccc3ccccc3c2)ccc1O`, the inhibition was 95.5% (active). `CCC(C)(C)c1ccc(Oc2ccc(NC(=O)COC(=O)C3=COCCO3)cc2)cc1`: the inhibition was -2.31% (inactive).

On to `O=C(CN1CCN(c2ccccc2F)CC1)c1ccc2c(c1)OCO2`, for which the inhibition was -9.99% (inactive). On to `CCCCSc1nnc(-c2ccc(C)cc2)o1`, for which the inhibition was 33.5% (inactive).

As for `O=C(N/N=C/c1ccc([N+](=O)[O-])cc1)C(=O)N1CCCC1`, the inhibition is -9.06% (inactive).

`CCOC(=O)c1ccc(Nc2cc3ccccc3c(=O)[nH]2)cc1`: the inhibition was 64.2% (active). Then `COc1ccc(N(Cc2ccc(N(C)C)cc2)C(=O)c2ccc(S(C)(=O)=O)cc2)cc1`, with 7.56% (inactive). Regarding `Cc1ccc(CS(=O)Cc2ccc(C(=O)N3CCOCC3)o2)cc1` (stereo not drawn), the inhibition was -6.99% (inactive). For the compound `COc1cc(/C=C(\C#N)c2nc3ccccc3[nH]2)ccc1O`, the inhibition is 91.8% (active).

As to `COc1cc2ccccc2cc1C(=O)Nc1nc(C)c(C(C)=O)s1`, the inhibition was -0.787% (inactive).

In the case of `O=C(COC(=O)c1ncc(Cl)c(Cl)c1Cl)NC1CCS(=O)(=O)C1` (stereo not drawn), the inhibition was -7.58% (inactive).

In the case of `O=C1/C(=C/c2cccs2)CCC1C1CCCC1` (stereo not drawn), the inhibition was 80.6% (active). With `CC(OC(=O)c1cc2ccccc2[nH]1)C(=O)N(C)c1ccccc1` (stereo not drawn) the figure was -8.47% (inactive).

Take `COc1ccccc1C1CC(=O)n2c(nc(-c3ccccc3)c2-c2ccccc2)S1` (stereo not drawn): the inhibition was -4.43% (inactive).

In the case of `Cc1cc(=O)[nH]c(N/N=C/c2ccc3c(c2)OCCO3)n1`, the inhibition is -1.24% (inactive).

Take `COc1ccccc1N=Cc1c(O)c2ccccc2oc1=O`: the inhibition was 58.3% (active). Then `CN1CCN(C2Cc3ccc(Cl)cc3Sc3ccc(F)cc32)CC1` (stereo not drawn), with -10.9% (inactive). Then `CC(C)CC(O)C1CCN(C(=O)CCc2nnc(-c3ccc4c(c3)OCO4)o2)CC1` (stereo not drawn), with -8.01% (inactive); and `CCc1ccc(NC(=O)C(=O)NNC(=O)c2cccs2)cc1`, with 69.7% (active).

As to `CC(C)N(C(=O)Cn1c(SCC(=O)N2CCN(c3ccccc3)CC2)nc2ccccc21)C(C)C`, the inhibition was 3.06% (inactive).
